Read-out in assay [1]: Thrombomodulin, THBD (gene 7056)
In words: BSK_CASM3C_Thrombomodulin: BioMAP Diversity Plus: CASM3C Assay for Thrombomodulin Biomarker Activity (AID 2283051).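 Also: thrombomodulin protein level measured by ELISA 24 h after dosing.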 Conditions: primary human coronary artery smooth muscle cells; actives raise or lower the signal.

Read-out in assay [2]: Tissue Factor, F3 (gene 2152)
In words: BSK_CASM3C_TissueFactor: BioMAP Diversity Plus: CASM3C Assay for Tissue Factor Biomarker Activity (AID 2283052).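 Also: cell surface tissue factor protein level read by ELISA.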 The note with it: primary human coronary artery smooth muscle cells; actives raise or lower the signal.

Read-out in assay [3]: Interferon-gamma inducible Protein 10 (IP10), CXCL10 (gene 3627)
Kind of assay: BSK_hDFCGF_IP10: BioMAP Diversity Plus: hDFCGF Assay for Interferon-gamma inducible Protein 10 (IP10) Biomarker Activity (AID 2283053). The note with it: primary human foreskin fibroblasts; actives raise or lower the signal. Put shortly: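 Primary human foreskin fibroblasts exposed to chemicals for 24 h. IP-10 measured by ELISA; changes fitted bidirectionally against DMSO baseline.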

Read-out in assay [4]: Urokinase-type plasminogen activator receptor (uPAR), PLAUR (gene 5329)
In words: BSK_CASM3C_uPAR: BioMAP Diversity Plus: CASM3C Assay for Urokinase-type plasminogen activator receptor (uPAR) Biomarker Activity (AID 2283054).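 Also: cell-surface uPAR protein level quantified by ELISA.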 Conditions: primary human coronary artery smooth muscle cells; actives raise or lower the signal.

Read-out in assay [5]: Vascular cell adhesion molecule 1 (VCAM1), VCAM1 (gene 7412)
Kind of assay: BSK_CASM3C_VCAM1: BioMAP Diversity Plus: CASM3C Assay for Vascular cell adhesion molecule 1 (VCAM1) Biomarker Activity (AID 2283055).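 Also: VCAM-1 protein level quantified by ELISA on the cells.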 Conditions: primary human coronary artery smooth muscle cells; actives raise or lower the signal.

Read-out in assay [6]: Collagen III, COL3A1 (gene 1281)
Kind of assay: BSK_hDFCGF_CollagenIII: BioMAP Diversity Plus: hDFCGF Assay for Collagen III Biomarker Activity (AID 2283056). Conditions: primary human foreskin fibroblasts; actives raise or lower the signal. Put shortly: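 hDFCGF primary human dermal fibroblasts; 24 h chemical exposure; collagen III by ELISA; bidirectional curve fit vs DMSO baseline (gain or loss of signal).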

Read-out in assay [7]: Epidermal growth factor receptor (EGFR), EGFR (gene 1956)
In words: BSK_hDFCGF_EGFR: BioMAP Diversity Plus: hDFCGF Assay for Epidermal growth factor receptor (EGFR) Biomarker Activity (AID 2283057). Conditions: primary human foreskin fibroblasts; actives raise or lower the signal. Put shortly: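 Primary human foreskin fibroblasts (hDFCGF system), sampled 24 h after dosing; EGFR quantified by ELISA. Bidirectional fit relative to DMSO baseline; SRB total-protein staining in parallel cultures for cytotoxicity.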

Read-out in assay [8]: Interleukin-8 (IL8), CXCL8 (gene 3576)
In words: BSK_hDFCGF_IL8: BioMAP Diversity Plus: hDFCGF Assay for Interleukin-8 (IL8) Biomarker Activity (AID 2283058). Conditions: primary human foreskin fibroblasts; actives raise or lower the signal. In short, it runs like this:
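ELISA read-out of IL-8 from primary human foreskin fibroblast cultures taken 24 h after dosing; values are bidirectional fits relative to DMSO vehicle.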

Assay [9] in a line: BSK_hDFCGF_Proliferation: Cell Proliferation Assessment in the BioMAP Diversity Plus: hDFCGF Assay (AID 2283059).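 Also: curves fitted for both rise and fall of signal versus DMSO baseline.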 Conditions: primary human foreskin fibroblasts. In short, it runs like this: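 This proliferation readout used SRB total-protein staining of human foreskin fibroblasts […], normalized to DMSO with bidirectional curve fitting.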
Read-out in assay [10]: Macrophage colony-stimulating factor (MCSF), CSF1 (gene 1435)
In words: BSK_hDFCGF_MCSF: BioMAP Diversity Plus: hDFCGF Assay for Macrophage colony-stimulating factor (MCSF) Biomarker Activity (AID 2283060). Conditions: primary human foreskin fibroblasts; actives raise or lower the signal. Put shortly:
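ELISA read-out of M-CSF in human dermal foreskin fibroblast cultures, 24 h after chemical dosing; gain or loss of signal fitted bidirectionally relative to DMSO baseline.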

A short description of assay [11]: BSK_hDFCGF_SRB: Viability Assessment in the BioMAP Diversity Plus: hDFCGF Assay (AID 2283061).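 Also: cells exposed to compound for 24 h before the read.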 Conditions: primary human foreskin fibroblasts. In short, it runs like this: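 Primary human foreskin fibroblasts; 24 h post-dose; fixed 10% TCA, stained 0.1% SRB, A560 read; total protein as overt cytotoxicity measure; curves fit bidirectionally vs DMSO control.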
Read-out in assay [12]: TIMP metallopeptidase inhibitor 1 (TIMP1), TIMP1 (gene 7076)
Kind of assay: BSK_hDFCGF_TIMP1: BioMAP Diversity Plus: hDFCGF Assay for TIMP metallopeptidase inhibitor 1 (TIMP1) Biomarker Activity (AID 2283062). Conditions: primary human foreskin fibroblasts; actives raise or lower the signal. In short, it runs like this:
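ELISA readout of TIMP-1 from human dermal foreskin fibroblast cultures 24 h post-dosing. Curves were fitted in both directions against DMSO baseline, with SRB total-protein staining in parallel cultures as a cytotoxicity check.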

Read-out in assay [13]: Monokine induced gamma interferon (MIG), CXCL9 (gene 4283)
Kind of assay: BSK_hDFCGF_MIG: BioMAP Diversity Plus: hDFCGF Assay for Monokine induced gamma interferon (MIG) Biomarker Activity (AID 2283063). The note with it: primary human foreskin fibroblasts; actives raise or lower the signal. In short, it runs like this:
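Fibroblasts (human foreskin, primary) dosed, 24 h, MIG by ELISA; fit bidirectional vs DMSO.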

Read-out in assay [14]: Matrix Metallopeptidase 1 (MMP1), MMP1 (gene 4312)
In words: BSK_hDFCGF_MMP1: BioMAP Diversity Plus: hDFCGF Assay for Matrix Metallopeptidase 1 (MMP1) Biomarker Activity (AID 2283064). The note with it: primary human foreskin fibroblasts; actives raise or lower the signal. In short, it runs like this: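 Primary human foreskin fibroblasts in the hDFCGF system were dosed with test chemical, and MMP1 was measured by ELISA 24 h later. Values come from bidirectional curve fitting against the DMSO baseline.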

Read-out in assay [15]: Vascular cell adhesion molecule 1 (VCAM1), VCAM1 (gene 7412)
In words: BSK_hDFCGF_VCAM1: BioMAP Diversity Plus: hDFCGF Assay for Vascular cell adhesion molecule 1 (VCAM1) Biomarker Activity (AID 2283065).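 As to AC50: VCAM-1 protein level quantified by ELISA after 24 h chemical exposure.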 Conditions: primary human foreskin fibroblasts; actives raise or lower the signal. Put shortly:
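ELISA read-out of VCAM-1 on human skin fibroblasts, 24 h post-dose; gain or loss of signal fitted bidirectionally against DMSO baseline.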

Read-out in assay [16]: Plasminogen activator inhibitor-1 (PAI1), SERPINE1 (gene 5054)
In words: BSK_hDFCGF_PAI1: BioMAP Diversity Plus: hDFCGF Assay for Plasminogen activator inhibitor-1 (PAI1) Biomarker Activity (AID 2283066). Conditions: primary human foreskin fibroblasts; actives raise or lower the signal. Put shortly: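 Human foreskin fibroblast primary cells, 24 h chemical exposure; PAI-1 measured by ELISA. Bidirectional fitting relative to DMSO; parallel cultures stained with SRB for total protein to flag overt cytotoxicity.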

Read-out in assay [17]: Intercellular Adhesion Molecule 1 (ICAM1), ICAM1 (gene 3383)
Kind of assay: BSK_KF3CT_ICAM1: BioMAP Diversity Plus: KF3CT Assay for Intercellular Adhesion Molecule 1 (ICAM1) Biomarker Activity (AID 2283067). The note with it: primary human keratinocytes with fibroblasts; actives raise or lower the signal. Put shortly:
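ELISA readout of ICAM-1; KF3CT human skin co-culture (keratinocytes + foreskin fibroblasts), 24 h post-dose; gain/loss fit vs DMSO baseline.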

Read-out in assay [18]: Interferon-gamma inducible Protein 10 (IP10), CXCL10 (gene 3627)
Kind of assay: BSK_KF3CT_IP10: BioMAP Diversity Plus: KF3CT Assay for Interferon-gamma inducible Protein 10 (IP10) Biomarker Activity (AID 2283068). The note with it: primary human keratinocytes with fibroblasts; actives raise or lower the signal. In short, it runs like this: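 Signal is secreted/surface IP-10 by ELISA in a human primary skin co-culture of keratinocytes and foreskin fibroblasts, taken 24 h post-dosing; DMSO served as negative control.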

Assay [19] can be described thus: BSK_KF3CT_SRB: Viability Assessment in the BioMAP Diversity Plus: KF3CT Assay (AID 2283069).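 Also: total protein by sulforhodamine B staining as a cytotoxicity measure; read 24 h after compound addition.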 The note with it: primary human keratinocytes with fibroblasts. Put shortly: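 Human primary keratinocyte plus foreskin fibroblast co-culture exposed to chemicals for 24 h. Total protein measured by 0.1% sulforhodamine B staining after 10% TCA fixation, read at 560 nm; bidirectional fitting versus DMSO baseline.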

Read-out in assay [20]: Interleukin-1 alpha (IL1a), IL1A (gene 3552)
In words: BSK_KF3CT_IL1a: BioMAP Diversity Plus: KF3CT Assay for Interleukin-1 alpha (IL1a) Biomarker Activity (AID 2283070). Conditions: primary human keratinocytes with fibroblasts; actives raise or lower the signal. In short, it runs like this: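 Human keratinocyte plus foreskin fibroblast primary co-culture, sampled 24 h after chemical dosing. IL-1a measured by ELISA; responses fitted bidirectionally against DMSO baseline (negative control), so gain or loss of signal both count.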

What is called AC50 is the concentration at which the activity in the assay is half-maximal.

The source made the active and inactive calls. The calls were made as follows: active = hit-call score of the fitted dose curve at least 0.9, where 1 is the maximum; inactive = score below 0.9.

`CC(C)N(C(=O)COc1nnc(C(F)(F)F)s1)c1ccc(F)cc1`: the outcome in assay [1], in assay [2], in assay [4], in assay [5], in [6] and in assay [7] was inactive. Also, the result in assay [8], in assay [11], in [12], in assay [13], in assay [16] and in assay [17] was inactive. Also, the outcome in [19] and in assay [20] was inactive. Besides, the AC50 in assay [3] is 22.9 µM (active); in [9], 15.9 µM (active); in [10] it was 28.9 µM (active); in assay [14], 17.7 µM (active); in assay [15] it was 8.54 µM (active); in [18] it was 30.8 µM (active).

As to `CNC(=O)Oc1cccc(N=CN(C)C)c1`, the result in assay [1], in assay [2], in assay [4], in assay [5], in assay [6] and in assay [7] was inactive. In addition, the outcome in [8], in [11], in assay [12], in assay [14], in [16] and in assay [17] was inactive. The result in assay [18], in [19] and in assay [20] was inactive. The AC50 was 15.2 µM (active) in [3]; 24.2 µM (active) in [9]; 15.9 µM (active) in [10]; 15.4 µM (active) in assay [13]; 8.35 µM (active) in assay [15].

For the molecule `COP(=S)(OC)Oc1ccc(SC)c(C)c1`, the result in [1], in assay [2], in [3], in [4], in assay [5] and in [6] was inactive. The outcome in assay [7], in assay [8], in assay [9], in assay [10], in [11] and in [12] was inactive. Moreover, the result in [13], in [15], in assay [16], in assay [17], in [18] and in assay [19] was inactive. In addition, in [20], the outcome was inactive. The AC50 in assay [14] is 9.5 µM (active).

Turning to `COP(=O)(OC)OC=C(Cl)Cl`, the result in assay [1], in assay [2], in assay [3], in assay [4], in assay [5] and in [6] was inactive. In addition, the result in assay [7], in [9], in assay [10], in assay [11], in assay [12] and in assay [13] was inactive. The outcome in assay [14], in [15], in assay [16], in assay [17], in assay [18] and in assay [19] was inactive. Besides, the outcome in assay [20] was inactive.

Turning to `OCCOc1ccccc1`, the outcome in assay [1], in [2], in [3], in assay [4], in assay [5] and in assay [6] was inactive. Further, the result in assay [7], in [8], in assay [9], in assay [10], in [11] and in assay [12] was inactive. In addition, the result in assay [13], in assay [14], in assay [15], in assay [16], in assay [17] and in assay [18] was inactive. For the same molecule, the result in assay [19] and in [20] was inactive.

In the case of `CCS(=O)(=O)c1cccnc1S(=O)(=O)NC(=O)Nc1nc(OC)cc(OC)n1`, the outcome in assay [1], in assay [2], in [3], in [4], in assay [5] and in [6] was inactive. The outcome in assay [7], in [8], in assay [9], in assay [10], in assay [11] and in assay [12] was inactive. Moreover, the outcome in assay [13], in assay [14], in assay [15], in assay [16], in assay [17] and in assay [19] was inactive. In addition, the result in assay [20] was inactive. Also, the AC50 in assay [18] was 0.266 µM (active).

On to `O=C1c2ccccc2C(=O)N1SC(Cl)(Cl)Cl`, for which the AC50 was 4.99 µM (active) in assay [1]; 20 µM (active) in [3]; 33.8 µM (active) in assay [4]; 29.7 µM (active) in [9]; 26 µM (active) in assay [10]; 33.1 µM (active) in assay [11]. The AC50 in [13] was 18.3 µM (active); in assay [18], 26.8 µM (active). For the same molecule, the outcome in assay [2], in [6], in [7], in [8], in assay [12] and in [14] was inactive. Further, the result in assay [15], in [16], in [17], in assay [19] and in assay [20] was inactive.

For the origin of these results see PubChem BioAssay (EPA / NIEHS).
